± gives the standard deviation of the averaged measurements.
Tests used:
Assay in all cases: cell viability (% of vehicle); higher = less cytotoxic
Details in all cases: 10 µM; 72 h
HCI01 = test system: HCI01 (cells of a triple-negative basal-like breast cancer xenograft)
HCI03 = test system: HCI03 (cells of an ER-positive luminal breast cancer xenograft)
HCI09 = test system: HCI09 (cells of a triple-negative luminal androgen receptor type breast cancer xenograft)
HCI11 = test system: HCI11 (cells of an ER-positive luminal breast cancer xenograft)
HCI13 = test system: HCI13 (cells of an ER-positive luminal breast cancer xenograft)
HCI16 = test system: HCI16 (cells of a triple-negative basal-like breast cancer xenograft)
UCD52 = test system: UCD52 (cells of a triple-negative basal-like breast cancer xenograft)
WHIM2 = test system: WHIM2 (cells of a triple-negative basal-like breast cancer xenograft)
WHIM30 = test system: WHIM30 (cells of a triple-negative basal-like breast cancer xenograft)
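Further: PDX cells carrying CMV promoter-driven luciferase, viability read as total photon flux per second by IVIS imaging following D-luciferin, vehicle control 0.1% DMSO.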

Row | SMILES | cell viability (HCI01) | cell viability (HCI03) | cell viability (HCI09) | cell viability (HCI11) | cell viability (HCI13) | cell viability (HCI16) | cell viability (UCD52) | cell viability (WHIM2) | cell viability (WHIM30)
1 | CCNC1CC(N)C(OC2OC(CN)=CCC2N)C(O)C1OC1OCC(C)(O)C(NC)C1O.CCNC1CC(N)C(OC2OC(CN)=CCC2N)C(O)C1OC1OCC(C)(O)C(NC)C1O.O=S(=O)(O)O.O=S(=O)(O)O.O=S(=O)(O)O.O=S(=O)(O)O.O=S(=O)(O)O (stereo not given) [Netilmicin Sulfate] | 99.3 ± 34 | 125 | 125 ± 46 | 111 | 98.3 ± 2.5 | 138 | 120 ± 18 | 115.7 ± 1.1 | 138 ± 28
2 | O=C1NC([O-])=NC1(c1ccccc1)c1ccccc1.[Na+] [Phenytoin sodium] | 97.2 ± 10 | 142 | 96.6 ± 14 | 101 | 104 ± 9.4 | 114 | 91.6 ± 8.2 | 105 ± 7.8 | 118 ± 8.7
3 | CC(C)C(N)C(=O)OCC(CO)OCn1cnc2c(=O)nc(N)[nH]c21.Cl (stereo not given) [Valganciclovir HCl] | 96.1 ± 5.7 | 104 | 90 ± 24 | 90.6 | 55.1 ± 2 | 111 | 120 ± 38 | 111 ± 28 | 138 ± 13
4 | Cn1c([N+](=O)[O-])cnc1COC(N)=O [Ronidazole] | 95.3 ± 20 | 134 | 94.5 ± 2.1 | 88.1 | 102 ± 13 | 108 | 91.2 ± 2.2 | 90.4 ± 19 | 102 ± 2.5
5 | NC(=O)NN=Cc1ccc([N+](=O)[O-])o1 [Nitrofurazone] | 125 ± 3.8 | 149 | 38.5 ± 15 | 92.3 | 159 ± 12 | 148 | 137 ± 15 | 105 ± 7.4 | 118 ± 18
6 | CC(CCC(=O)O)C1CCC2C3CCC4CC(O)CCC4(C)C3CC(O)C12C (stereo not given) [Deoxycholic acid] | 119 ± 25 | 143 | 107 ± 23 | 103 | 107.1 ± 0.2 | 87.1 | 112 ± 3.8 | 104 ± 19 | 91.5 ± 0.73
7 | CN(C)CCC=C1c2ccccc2COc2ccc(CC(=O)O)cc21.Cl [Olopatadine HCl] | 122 ± 18 | 130 | 101 ± 9.1 | 97.6 | 182 ± 38 | 99.1 | 81.6 ± 14 | 87.1 ± 13 | 108 ± 4.9
8 | CN(C)CCN1C(=O)c2cccc3cc(N)cc(c23)C1=O [Amonafide] | 103 ± 4 | 69.4 | 42.7 ± 14 | 90.4 | 64.7 ± 3.1 | 196 | 138 ± 26 | 55.5 ± 5.5 | 78.5 ± 1.6
9 | Cc1cccn2c(=O)c(-c3nnn[n-]3)cnc12.[K+] [Pemirolast potassium] | 97.99 ± 0.96 | 98.7 | 84 ± 3.5 | 90.1 | 97.8 ± 29 | 108 | 92.2 ± 1.2 | 113 ± 7.9 | 93.4 ± 17
10 | CC1=NS(=O)(=O)c2cc(Cl)ccc2N1 [Diazoxide] | 92.6 ± 9.1 | 151 | 86.4 ± 17 | 98.1 | 99.6 ± 11 | 102 | 104 ± 2.7 | 95.9 ± 3.5 | 117 ± 3.8
11 | NC1CN(c2c(F)cc3c(=O)c(C(=O)O)cn(C4CC4F)c3c2Cl)CC12CC2.O (stereo not given) [Sitafloxacin Hydrate] | 83.3 ± 48 | 95.5 | 111 ± 13 | 90.5 | 116.6 ± 0.93 | 122 | 88.8 ± 9.9 | 95.6 ± 27 | 119 ± 4.7
12 | CC(O)C1C(=O)N2C(C(=O)O)=C(SC3CNC(CNS(N)(=O)=O)C3)C(C)C12 (stereo not given) [Doripenem] | 91.4 ± 3.9 | 103 | 143 ± 73 | 106 | 99.2 ± 19 | 85.2 | 82.7 ± 7.5 | 93.3 ± 19 | 90.3 ± 15
13 | CC(S)C(=O)NCC(=O)O (stereo not given) [Tiopronin (Thiola)] | 104 ± 4.1 | 109 | 54.6 ± 48 | 107 | 105 ± 18 | 99.3 | 93.7 ± 3.6 | 103 ± 14 | 115 ± 4.5
14 | COc1cc(C2c3cc4c(cc3C(OC3OC5COC(C)OC5C(O)C3O)C3COC(=O)C23)OCO4)cc(OC)c1O (stereo not given) [Etoposide] | 103 ± 7.8 | 94.2 | 90 ± 4.5 | 89.4 | 84 ± 3 | 69.7 | 120 ± 4.3 | 91.8 ± 6 | 95.3 ± 21
15 | Cc1nccn1CC1CCc2c(c3ccccc3n2C)C1=O.Cl.O.O (stereo not given) [Ondansetron hydrochloride dihydrate] | 101 ± 12 | 82.1 | 117 ± 49 | 107 | 143 ± 6 | 106 | 83.84 ± 0.49 | 88.3 ± 12 | 68.2 ± 14
16 | Cl.NCCCC(N)(C(=O)O)C(F)F.O (racemic) [DL-α-Difluoromethylornithine (hydrochloride hydrate)] | 94.2 ± 12 | 94 | 92.3 ± 10 | 65.9 | 80.9 ± 5.2 | 99.2 | 85.3 ± 3.9 | 91.9 ± 5.5 | 97.1 ± 3.2
17 | N[C@@H](Cc1cc(I)c(Oc2cc(I)c(O)c(I)c2)c(I)c1)C(=O)O [L-Thyroxine] | 66.5 ± 44 | 151 | 114 ± 14 | 93.3 | 150 ± 56 | 136 | 85 ± 2.5 | 93.6 ± 27 | 177 ± 6.2
18 | CCCNC(C)C(=O)Nc1c(C)csc1C(=O)OC.Cl (stereo not given) [Articaine HCl] | 104 ± 4.9 | 115 | 116 ± 7 | 96.9 | 79.6 ± 10 | 133 | 94.3 ± 5.7 | 104 ± 18 | 129 ± 5.7
19 | COc1cnc(NS(=O)(=O)c2ccc(N)cc2)nc1 [Sulfameter] | 97.7 ± 24 | 142 | 86.1 ± 1.6 | 83 | 93.22 ± 0.58 | 113 | 80.9 ± 21 | 92.2 ± 18 | 95.13 ± 0.27
20 | CC(c1ncncc1F)C(O)(Cn1cncn1)c1ccc(F)cc1F (stereo not given) [Voriconazole] | 121 ± 8.9 | 133 | 98.8 ± 11 | 121 | 137 ± 7.1 | 115 | 106 ± 22 | 105 ± 9.5 | 137 ± 22
